Data on 28 molecules can be found in PubChem BioAssay (NCI).

Test in all cases: NCI-60 one-dose screen, 48 h (100 = growth as untreated, 0 = no growth, -100 = all killed)
What all share (settings): 10 µM

The test system of experiment [1] is DU-145 prostate.
Experiment [2] deals with K-562 leukemia.
Experiment [3] deals with MALME-3M melanoma.
In experiment [4] the test system is MDA-MB-231 breast.
In experiment [5] the test system is SF-268 CNS.
In experiment [6] the test system is SF-295 CNS.
Experiment [7] has as its system SF-539 CNS.
Experiment [8] has as its system UACC-257 melanoma.
Experiment [9] has as its system M14 melanoma.
In experiment [10] the test system is RXF 393 renal.

The panel holds about 83,000 compounds, 20% with a hit somewhere; the sample as a whole holds those more often.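 How to read the values: 0–100, growth inhibition (40 = 60% inhibited); 0, no net growth; -100 to 0, cell death (-40 = 40% of starting cells died; -100 = all dead).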 A number with no mark means an inactive call. Active and inactive are the calls of the source. How the source made its calls: active means growth percent below 10; inactive means the rest.

On to `CCCCSc1nc(Nc2ccc(/C(C)=N/NC(N)=S)cc2)c(C#N)c(-c2ccc(OC)cc2)n1`, for which the growth in experiment [1] was 61.5%; in [2], 78.2%; in experiment [3], -39.6% (active); in [4] it was -11.4% (active); in experiment [5], 56.6%; in [6] it was 69.7%. In addition, the growth was -55.4% (active) in [7], 74.9% in experiment [8] and 39.3% in experiment [9].

Turning to `CC(=O)NNc1ccc2nnc(-c3ccc(Br)cc3)n2n1`, the growth in [1] is 103%; in [2] it was 95.5%; in experiment [3] it was 107%; in experiment [4], 94%; in experiment [10], 68.5%; in experiment [5], 102%. Further, the growth was 96.1% in experiment [6], 90.2% in experiment [7], 105% in experiment [8] and 98.2% in [9].

In the case of `COc1ccc(C2NC(=S)NC(C)=C2C(=O)OC(C)C)cc1OC` (stereo not given), the growth was 110% in experiment [1]; 105% in experiment [2]; 95.7% in [3]; 105% in experiment [4]; 107% in experiment [5]; 97.4% in experiment [6]. Besides, the values for the growth in [7], in experiment [8] and in [9] were 103%, 119% and 105%, respectively.

As to `COc1ccc(-c2c(N)c(=O)n(C)c3ccccc23)cc1`, the growth in experiment [1] is 83.2%; in [2] it was 46.8%; in experiment [3], 70.6%; in [4] it was 49.5%; in experiment [5] it was 66%; in [6] it was 75.2%. For the same molecule, the growth in experiment [7] is 80.6%; in experiment [8], 92.9%; in experiment [9], 70.6%.

Turning to `O=C(NO)c1ccc(CNc2nc(-c3ccccc3)c3ccccc3n2)cc1`, the growth in experiment [1] was 10.2%; in [2], 9.84% (active); in [3], -34.4% (active); in experiment [4], -21.8% (active); in [5] it was 7.8% (active); in experiment [6], -49% (active). Further, the growth in experiment [7] was 1.02% (active); in experiment [8], 1.34% (active); in [9], 9.54% (active).

As to `N#Cc1c(-c2ccc(Cl)cc2)cc(-c2ccccc2)nc1OCc1ccccc1`, the growth in [1] is 90.7%; in experiment [2], 45%; in [3], 102%; in experiment [4], 80.2%; in experiment [5] it was 92.9%; in [6] it was 66.2%. In addition, the figures for the growth in [7], in experiment [8] and in experiment [9] were 75.2%, 80.6% and 90.9%, respectively.

As to `CCCCOc1ccc(Nc2nc3ccccc3nc2Nc2ccc(OCCCC)cc2)cc1`, the growth in [1] was 87.9%; in [2] it was 77.3%; in [3] it was 106%; in [4], 109%; in experiment [5] it was 82%; in experiment [6] it was 87.5%. Moreover, the growth in experiment [7] was 106%; in [8], 97.3%; in experiment [9], 88.5%.

In the case of `COc1ccc(CN2[C@H](C(=O)NCc3ccc(C(=O)NO)cc3)Cc3c([nH]c4ccccc34)[C@H]2C2CC2)cc1`, the growth in [1] is 57%; in experiment [2] it was 26.2%; in [3], 30.4%; in experiment [4], 54.5%; in experiment [5], 64.9%; in experiment [6] it was 45.5%. Further, the values for the growth in experiment [7], in experiment [8] and in [9] were 41.6%, 43.4% and 49.6%, respectively.

`CC(C)(C)Nc1nc2cc(Cl)c(Cl)cc2nc1S(C)(=O)=O`: the growth was 57.2% in experiment [1]; -5.97% (active) in [2]; -78.5% (active) in experiment [3]; 26.7% in experiment [4]; 6.24% (active) in experiment [10]; 73.7% in experiment [5]. Also, the growth in [6] is 91.1%; in [7], 47.3%; in experiment [8], 70.6%; in [9], 5.68% (active).

As for `COc1ccc2[nH]c(=O)c(CSc3nccc(-c4ccc(Cl)cc4)n3)cc2c1`, the growth in experiment [1] was 44.8%; in [2], 23.2%; in experiment [3], 46.4%; in experiment [4], 18.4%; in [10] it was -23.7% (active); in experiment [5] it was 28.8%. For the same molecule, the growth in experiment [6] is -20.3% (active); in [7], -70.3% (active); in [8], 6.77% (active); in experiment [9], 55.2%.

On to `O=C(N/C(=C1/OCCN1Cc1ccccc1)[P+](c1ccccc1)(c1ccccc1)c1ccccc1)c1ccccc1`, for which the growth in experiment [1] was -15.1% (active); in experiment [2], 8.08% (active); in experiment [3], -60.6% (active); in experiment [4], 0.242% (active); in experiment [5] it was 21.1%; in [6] it was 31.4%. Besides, the values for the growth in experiment [7], in experiment [8] and in [9] were 25.3%, -4.84% (active) and 19.4%, respectively.

For the molecule `Cc1ccc(-c2nc(Nc3ccc(C)c(S(N)(=O)=O)c3)c3ccccc3n2)cc1`, the growth is 35% in experiment [1]; 5.02% (active) in experiment [2]; 92.4% in experiment [3]; 96.5% in [4]; 96.1% in experiment [5]; 85.2% in experiment [6]. The growth in experiment [7] is -31.3% (active); in [8], 104%; in experiment [9], 63.2%.

On to `O=C(CNc1nc(-c2ccccc2)cs1)Nc1ccccc1`, for which the growth was 14.1% in [1]; 5.68% (active) in experiment [2]; -61% (active) in experiment [3]; -30.7% (active) in experiment [4]; 8.59% (active) in experiment [5]; -1.92% (active) in [6]. Besides, the growth was -93.7% (active) in experiment [7], -14.3% (active) in experiment [8] and -73.8% (active) in experiment [9].

As to `Cc1cc(C)nc(NS(=O)(=O)c2ccc(N/C(N)=N/c3nccc(-c4ccccc4)n3)cc2)n1`, the growth in [1] was 88.8%; in experiment [2], 49.3%; in experiment [3], 63.3%; in [4], 59.4%; in experiment [5], 82%; in experiment [6] it was 52.2%. In addition, the growth in [7] is 70%; in experiment [8], 94%; in experiment [9], 88.4%.

As for `O=C1CCC(N2Cc3c(NCc4ccc(-c5ccccc5)cc4)cccc3C2=O)C(=O)N1` (stereo not given), the growth in experiment [1] is 85%; in [2], 72.4%; in experiment [3], 15.2%; in experiment [4] it was 22.2%; in experiment [5], 68.1%; in [6], 81.9%. Moreover, the figures for the growth in experiment [7], in [8] and in experiment [9] were 58.4%, 103% and 75.4%, respectively.

With `CCCn1c(=O)c2[nH]c(-c3ccc(OCc4nc5ccccc5[nH]4)cc3)nc2n(CCC)c1=O`, the growth in experiment [1] was 54%; in [2], 76%; in [3], -36.4% (active); in [4] it was -42.6% (active); in experiment [5] it was 38%; in experiment [6], 37.4%. In addition, the values for the growth in experiment [7], in experiment [8] and in [9] were -44.3% (active), 82.3% and 73.7%, respectively.

As to `Cc1cc(C)nc(/N=C(\N)Nc2ccc(S(=O)(=O)Nc3nc(C)cc(C)n3)cc2)n1`, the growth in experiment [1] was 116%; in experiment [2], 102%; in experiment [3], 110%; in experiment [4], 105%; in experiment [5], 106%; in [6], 98%. Also, the growth is 102% in experiment [7], 108% in experiment [8] and 111% in [9].

For `O=C(CNc1nc(-c2ccccc2)cs1)Nc1cccc([N+](=O)[O-])c1`, the growth in [1] was -98.6% (active); in experiment [2], 8.88% (active); in experiment [3], -90.5% (active); in experiment [4] it was -88.7% (active); in experiment [5], -57.7% (active); in [6] it was -94.2% (active). The results for the growth in experiment [7], in experiment [8] and in experiment [9] were -100% (active), -71.5% (active) and -87.6% (active), respectively.

Turning to `CN1C(=O)N(C)C2SC(N/N=C/C=C/c3ccccc3)=NC21` (stereo not given), the growth was 84.2% in experiment [1]; 25.3% in experiment [2]; 66.8% in experiment [3]; 82.4% in experiment [4]; 75.2% in experiment [5]; 72.7% in experiment [6]. Moreover, the figures for the growth in experiment [7], in [8] and in experiment [9] were 75.7%, 83.1% and 54.7%, respectively.

On to `CN(C)c1ccc(/C=C/C(=O)c2ccc(NC(=O)CN3C(=O)NC(C)(c4ccccc4)C3=O)cc2)cc1` (stereo not given), for which the growth in [1] was 75.3%; in experiment [2] it was 27.9%; in experiment [3] it was 80.3%; in experiment [4] it was 68.1%; in experiment [5], 57.9%; in experiment [6] it was 54.9%. The growth in experiment [7] was 55.2%; in [8], 62.9%; in [9] it was 51.5%.

Consider `O=C(NO)c1ccc(Cn2ccc3c(Nc4ccccc4)ncnc32)cc1`, for which the growth in experiment [1] was 20%; in experiment [2], 12.1%; in experiment [3], -4.38% (active); in [4], -30.6% (active); in [5], 30.8%; in experiment [6], -67.5% (active). For the same molecule, the growth was -80% (active) in experiment [7], 26.5% in [8] and 10.5% in [9].

Turning to `COc1ccc(NC(=O)CSc2nnc(-c3ccc4nc(-c5ccc(Cl)cc5)[nH]c4c3)o2)cc1`, the growth in experiment [1] is 55.4%; in [2] it was 14.7%; in experiment [3], -81.7% (active); in experiment [4], 20.5%; in experiment [5], 48%; in experiment [6], 26.1%. Besides, the values for the growth in experiment [7], in experiment [8] and in experiment [9] were 50.5%, 71.5% and 14.8%, respectively.

As for `CC1=C(c2cc(-c3ccc(Cl)cc3)c(C#N)c(N)n2)C(c2ccccc2)NC(=S)N1` (stereo not given), the growth in [1] was 51.3%; in experiment [2] it was 36.9%; in experiment [3] it was 4.96% (active); in [4] it was 51.9%; in [5], 51%; in experiment [6], 78.1%. Further, the results for the growth in [7], in [8] and in experiment [9] were 39.9%, 77.7% and 49.8%, respectively.

As to `Cc1noc2c(Cc3ccccc3)nn(CC(=O)N/N=C/c3ccc(Cl)cc3)c(=O)c12`, the growth in experiment [1] is 68.9%; in experiment [2], 93.7%; in experiment [3], 34.4%; in [4], 5.74% (active); in [5] it was 59.8%; in experiment [6], 38.8%. The growth is 67.7% in [7], 96% in [8] and 94.4% in [9].

For `Cc1ccc(-c2nc(Nc3ccc(S(N)(=O)=O)cc3)c3ccccc3n2)cc1`, the growth is 56.6% in experiment [1]; 6.36% (active) in experiment [2]; 98.8% in experiment [3]; 22.6% in experiment [4]; 52.1% in [5]; 24.2% in experiment [6]. Further, the growth in experiment [7] was 37%; in [8], 93.9%; in [9], 22.9%.

With `C/C(=C\c1ccc(O)cc1O)c1ccc2ccc(O)cc2[o+]1`, the growth in experiment [1] is 25.8%; in experiment [2], 72.7%; in [3], 56.8%; in [4], 39.6%; in experiment [5] it was 116%; in experiment [6], 80.6%. In addition, the growth is 72.4% in experiment [7], 84% in experiment [8] and 73.3% in experiment [9].

As for `COc1ccc(C2N(c3ccc(Br)cc3)N=C(C(C)=O)N2[C@H]2[C@H](OC(C)=O)O[C@H](COC(C)=O)[C@@H](OC(C)=O)[C@@H]2OC(C)=O)cc1` (stereo not given in full), the growth in experiment [1] is 85.7%; in experiment [2], 65%; in experiment [3], 93.4%; in [4], 72.1%; in experiment [5], 74.9%; in experiment [6] it was 64.1%. For the same molecule, the growth in experiment [7] was 80.7%; in [8] it was 89.9%; in experiment [9] it was 81.5%.

Take `COc1ccc(/C=C/C(=O)c2ccc(NC(=O)CN3C(=O)NC(C)(c4ccccc4)C3=O)cc2)cc1` (stereo not given): the growth is 87.7% in [1]; 60.2% in [2]; 90.5% in [3]; 87% in experiment [4]; 67.3% in [5]; 76.1% in experiment [6]. In addition, the figures for the growth in experiment [7], in [8] and in [9] were 80%, 92.4% and 87.9%, respectively.
